Screening results from PubChem.
KB-3-1 tox: qHTS assay for MDR1-selective chemotherapeutics: Primary screen using the parental adenocarcinoma cell KB-3-1 | actives 1.4% (n = 400,000) | Potency, µM (doses to about 46.1 µM), hits mostly cytotoxic | KB-3-1 viability, CellTiter-Glo ATP luminescence, 72 h | AID 1347075, 2019; further: on the % scale 0 is the no-effect control and ±100 the full control effect; nearly all actives have a fitted effect of over 60% in size
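Using CellTiter-Glo luminescence, growth of non-resistant KB-3-1 adenocarcinoma cells is assessed 72 h after pin-tool compound addition at 37 °C. Normalized responses across the concentration series yield fitted curves.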
SW480 rereplic: A quantitative high throughput screen for small molecules that induce DNA re-replication in SW480 colon adenocarcinoma cells; SW480 DNA re-replication, Hoechst DNA content imaging, 48 h; Potency, µM (series often up to 46.1 µM), for inactives: top-dose re-replication activation, actives largely listed as activators; actives 1.8% (n = 340,000); further: % of control where 0% means no effect; nearly all actives have a fitted effect of over 55% in size
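Hoechst fluorescence of nuclei (405 nm excitation, 500-530 nm emission) measured by plate-scanning imager after 48 hr compound exposure at 37 C; re-replication scored as increased number of nuclei with elevated intensity.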
KB-V1 cytotox: qHTS assay for MDR1-selective chemotherapeutics: Primary screen using the drug-selected MDR subline cells KB-V1; KB-V1 MDR cells viability, CellTiter-Glo, 72 h; Potency, µM (highest dose often 46.1 µM), most hits filed as cytotoxic; actives 3.4% (n = 400,000); AID 1347076, 2019; further: on the % scale 0 is the no-effect control and ±100 the full control effect; nearly all actives have a fitted effect of over 60% in size
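Cytotoxicity via CellTiter-Glo luminescence after 72 h compound exposure at 37 degrees C. Cells: drug-selected KB-V1 line, DMEM phenol-red free plus 10% FBS. Compounds tested at multiple concentrations; normalized data fitted to concentration-effect curves.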
MCF10A rereplic: A quantitative high throughput screen for small molecules that induce DNA re-replication in MCF 10a normal breast cells. MCF 10A DNA re-replication, Hoechst nuclear intensity, 48 h. Potency, µM (series often up to 46.1 µM), inactives show at the top dose activity, positive = re-replication, actives largely listed as activators. actives 2.9% (n = 350,000). AID 624296, 2012; further: % of control where 0% means no effect; nearly all actives have a fitted effect of over 50% in size
ELG1 repair inh: qHTS screen for small molecules that inhibit ELG1-dependent DNA repair in human embryonic kidney (HEK293T) cells expressing luciferase-tagged ELG1; actives 2.3% (n = 330,000); Potency, µM (highest dose often 46.1 µM), for inactives: at the top dose activity change, negative = inhibition, most hits filed as inhibitors; AID 504467, 2011; HEK293T ELG1-luciferase reporter, luminescence, 16 h; DNA damage induced by 5-fluorouridine; further: on the % scale 0 is the no-effect control and ±100 the full control effect; nearly all actives have a fitted effect of over 55% in size
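Luminescence from the luciferase reporter, measured 30 min after ONE-Glo reagent at room temperature, was the read-out. Beforehand, 2,000 cells per well were exposed for 16 hr at 37 °C to 5-fluorouridine together with compound or vehicle.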
Active calls of the source: *; i = inactive; ? = inconclusive; . = no result given; [ ] = dose if it differs, or a comment. In the library only some 8.1% were active in any assay of this set; here they are far more common. The call rests on the fitted dose curve; in most records, active means well fitted curve in the direction sought with a large enough effect; inconclusive means small, poorly fitted or top-dose-only effect, or another doubt; inactive means no such curve, though single readings can be large; an effect the other way counts as inactive or inconclusive. Potency means the concentration at half of the fitted maximal effect.

SMILES | KB-3-1 tox | SW480 rereplic | KB-V1 cytotox | MCF10A rereplic | ELG1 repair inh
CCOc1ccc(S(=O)(=O)/N=C(\N)c2ccccc2)cc1 | i | 23% | i | -5% | 23µM*
Cc1csc(NC(=O)c2ccc(C)c(S(=O)(=O)N3CCCCC3)c2)n1 | ? | 3% | 9.2µM* | 7% | ?
C=CC[C@H](CC(=O)N(CCO)Cc1ccccc1)C(=O)N[C@H](COC(=O)[C@@H](CC=C)Cc1ccc(F)cc1)Cc1ccccc1 | ? | 17% | ? | 5% | 21µM*
O=C(NC1CC1(c1ccccc1)c1ccccc1)c1ccccc1 (centres undefined) | ? | 13% | 16µM* | 16% | .
COC(=O)/C=c1\sc2ncnn2c1=O | i | -11%[9.22 µM] | i | 11µM* | 12%
Cc1nc(Nc2ccc(S(=O)(=O)N3CCCCC3C)cc2)c2nnn(Cc3ccccc3)c2n1 (centres undefined) | 16µM* | 5% | 2.3µM* | -33% | 7.3µM*
CN1c2ccccc2C(C)(C)C12CC(c1cccc(S(=O)(=O)N3CCCC3)c1)=NO2 (centres undefined) | ? | -9% | 6.5µM* | -55% | 4%
O=C1NC(=O)C(=Cc2ccccc2[N+](=O)[O-])S1 | ? | ? | ? | 21µM* | .
O=C(Nc1ccc(N2CCCC2)c(Cl)c1)c1ccco1 | i | -9% | ? | -5% | ?
Cc1cc(C)nc(SCc2nnc(SCC(=O)Nc3nc(-c4ccccc4)cs3)n2-c2ccccc2)n1 | i | -1% | i | 12% | -24%
CCN(CC)S(=O)(=O)c1ccc(C(=O)Nc2nnc(-c3ccco3)o2)cc1 | ? | ? | ? | 1% | 21µM*
Cc1ccc(CCC(=O)Nc2cc(Cl)ccc2Cl)o1 | i | 7% | i | -2% | -9%
Cc1ccc(OCCSCc2nnc(NC(=O)Nc3cccc(Cl)c3)s2)cc1 | 5.8µM* | -2% | ? | ? | ?
COc1ccccc1OCc1nnc(SCC(=O)c2cc(Cl)ccc2OC)o1 | i | -1% | ? | ? | -27%
Cc1ccc(-n2ncc3c(NCCCN4CCOCC4)ncnc32)cc1 | i | . | i | . | .
C/C(N)=C(/C#N)C(=O)CSc1nc2ccccc2c(=O)n1-c1ccc(C)cc1 | . | . | . | . | 7.3µM*
S=C(NCc1ccco1)NCC1CCCO1 (centres undefined) | i | -2% | i | -2% | 6%
O=C(N/N=C/c1cccc(F)c1)c1c(O)c2ccccc2[nH]c1=O | ? | -6% | ? | -21% | ?
Cc1ccc2c(=O)c(C(=O)c3ccc(Cl)cc3)cn(CC(=O)Nc3ccc4c(c3)OCCO4)c2n1 | i | . | i | . | .
CCOc1ccccc1CNC(=O)C1CCCN(c2nnc(C)c3c(C)n(-c4ccccc4)nc23)C1 (centres undefined) | ? | ? | ? | 15µM* | ?
CCc1nnc(NC(=O)CCC(=O)NCc2ccc(C)cc2)s1 | i | -28% | ? | 3% | ?
O=C(/C=C/c1cc(Br)ccc1O)c1ccco1 | ? | ? | 16µM* | ? | ?
Cc1cccn2c(=O)c(/C=C(\C#N)S(=O)(=O)c3ccccc3)c(N3CCN(Cc4ccccc4)CC3)nc12 | i | 32% | i | 13% | -3%
O=C(NCc1ccccn1)c1cc(-n2cnnc2)ccc1Cl | i | -8% | ? | 251%[0.0737 µM] | -3%
Cc1nc2c(sc3nc4c(cc32)COC(C)(C)C4)c(=O)n1CC(=O)NCc1ccco1 | 5.2µM* | ? | ? | ? | ?
SMILES | KB-3-1 tox | SW480 rereplic | KB-V1 cytotox | MCF10A rereplic | ELG1 repair inh
CC[C@@H]1C=C(C)C[C@H](C)C[C@H](OC)[C@H]2O[C@@](O)(C(=O)C(=O)N3CCCC[C@H]3C(=O)O[C@H](/C(C)=C/[C@@H]3CC[C@@H](O)[C@H](OC)C3)[C@H](C)[C@@H](O)CC1=O)[C@H](C)C[C@@H]2OC | . | ? | . | ? | 8.2µM*
O=C(c1ccc(Cl)cc1)N1CCC(O)(CSc2ccc(Cl)cc2)CC1 | 0.0007µM* | 1% | i | 16% | 3%
Cn1c(=O)[nH]c(=O)c2c1nc(Br)n2Cc1ccccc1F | i | -9% | ? | 22% | 13%
Nc1nc2c(nnn2C2CC(O)C(CO)O2)c(=O)[nH]1 (centres undefined) | 2.3µM* | . | 1.3µM* | . | .
Cc1c(-c2n[nH]c(=S)n2-c2ccc(C(F)(F)F)cc2)nnn1-c1ccccc1 | i | 1% | 23µM* | 13% | 0%
CCC(/C=C1\Sc2ccc(OC)cc2N1CC)=C\c1sc2ccc(OC)cc2[n+]1CCCS(=O)(=O)[O-] | ? | -3% | i | -7% | ?
CC(=O)Nc1cc2c(cc1NC(=O)Cn1nc(-c3ccc(F)cc3)ccc1=O)OCCO2 | i | -2% | i | 13% | 3%
O=C(Nc1nc(-c2ccccc2)cs1)c1ccc2c(=O)n3c(nc2c1)CCCCC3 | ? | -7% | ? | 18µM* | 3.7µM*
Cc1c(-c2nc(-c3ccccc3F)no2)nnn1-c1cc(F)ccc1F | i | . | i | . | .
C=CCS(=O)(=O)c1nc2ccccc2s1 | ? | ? | 23µM* | 7.3µM* | ?
CCC(C)(C)n1nnnc1C(c1cc2ccc(OC)cc2[nH]c1=O)N1CCc2ccccc21 (centres undefined) | i | ? | i | ? | ?
COc1cc(-c2nnc(CSc3nnc(N)s3)o2)cc(OC)c1OC | i | -3% | i | 2% | 4%
CCC1(c2ccc(Cl)cc2)NC(=O)N(Cc2ccc(C(=O)OC)cc2)C1=O (centres undefined) | i | 0% | ? | 1% | 21µM*
O=C(C1=C[C@H](c2coc3ccccc3c2=O)C[C@H](OCCCCO)O1)N1CCN(Cc2ccccc2)CC1 | i | -14% | i | -6% | -24%
O=C(C[n+]1cccc(CNC(=O)c2ccc(OC(F)F)cc2)c1)c1ccccc1 | i | 11% | i | -3% | -6%
Oc1c(C(Nc2cccc(C(F)(F)F)c2)c2ccncc2)ccc2cccnc12 (centres undefined) | i | 12µM* | ? | ? | ?
CCn1ncc(C2=NOC(C(=O)NCc3ccc(Cl)cc3)C2)c1C (centres undefined) | 2.3µM* | 3.7µM* | 4.6µM* | ? | 20%
COc1ccc(N2CCN(C(c3cccs3)C(C)NC(=O)C(=O)N3CCCCC3)CC2)cc1 (centres undefined) | i | -17% | i | 1% | 3%
Cn1c(O)c(N=NC(=O)C2COc3ccccc3O2)c2ccccc21 (centres undefined) | i | -13% | i | 0% | -3%
COC(=O)N/N=C\c1c(C)nn(-c2ccccc2)c1Cl | i | ? | i | 0% | ?
Cc1cc2cc(C(c3nnnn3Cc3ccco3)N3CCc4ccccc4C3)c(=O)[nH]c2cc1C (centres undefined) | ? | -3%[9.22 µM] | ? | 14% | ?
O=[N+]([O-])c1ccc(S(=O)(=O)c2ccccc2)nc1 | i | -13% | i | ? | -1%
